The source of these data is PubChem BioAssay AID1347155 (National Center for Advancing Translational Sciences (NCATS), 2019).

Inconclusive results are not listed. Activity calls are given as the source filed them. Calls follow the shape of the dose curve; as a rule, active = well fitted inhibition curve with a large enough effect; inconclusive = small, poorly fitted or top-dose-only effect; inactive = no such curve, though single readings can be large or run the other way.

The subject of the test is Zika virus NS2B-NS3 protease (linked). The experiment in a line: Optimization screen NINDS Rhodamine qHTS for Zika virus inhibitors: Linked NS2B-NS3 protease assay. Particulars: fluorogenic rhodamine substrate; series mostly up to 105 µM. The text has this:
Avindra Nath, Ph.D., National Institute of Neurological Disorders and Stroke (NINDS), Bethesda, MD
Radhakrishnan Padmanabhan, Ph.D., Georgetown University (GU), Washington D.C.
Zika Virus causes congenital defects, including microcephaly and is associated with Guillain-Barre syndrome, eningoencephalitis and myelitis in infected adult. […] Using a target-based approach, we hope to establish a screening paradigm to uncover novel, cell-active NS2B-NS3 protease (Zika Virus) specific inhibitors from NCATS' collection of small molecules using qHTS.
Four assay panel was created to identify potential Zika Virus inhibitors. Namely, (1) GU unlinked NS2B-NS3 AMC tagged protease qHTS, (2) GU unlinked NS2B-NS3 Rhodamine tagged protease qHTS, (3) NINDS linked NS2B-NS3 AMC tagged protease qHTS, (4) NINDS linked NS2B-NS3 Rhodamine tagged protease qHTS. Active compounds were re-acquired and re-screened to confirm inhibition. Inhibitors were further screened against various confirmatory and counterscreens in dose response format.
Early Translation Branch (ETB)
National Center for Advancing Translational Sciences (NCATS), Rockville, MD
National Institute of Health (NIH), Bethesda, Maryland
For the linked assay, Nath lab (NINDS) provided the purified linked NS2B-NS3 protease which is consists of hydrophilic domain of NS2B linked to the NS3 protease domain by a flexible (-GGGGSGGGG-) linker. Control compound aprotinin is obtained from Thermo Scientific (#78432; Waltham, Massachusetts). Rhodamine110 substrate ([N-Cbz]-Nle-Lys-Arg-Arg-Rhod110-Arg-Arg-Lys-Nle-[N-Cbz]) was purchased from either Genscript or Bachem.
1536-well Protease (Rhodamine110 Substrate) Assay:
Briefly, 3 microL of enzyme (25 nM final concentration), in assay buffer (10 mM Tris-HCl pH 8.0 with 0.01% Tween 20) were dispensed into a 1,536-well solid-bottom black plate (Greiner Bio One, Monroe, NC). Twenty-three nL of compounds (final concentration range 7.28 nM to 114 microM) or control Aprotinin (final concentration range 3.47 nM to 114 microM) were transferred via Wako Pin-tool (Wako Automation, Richmond, VA). Samples were incubated (room temperature, protected from light) for 15 minutes followed by a 1 microL Rhodamine110 substrate addition (1.5 microM final concentration). Plates were then immediately read on a ViewLux High-throughput CCD imager (PerkinElmer, Waltham, MA) equipped with FITC fluorescence optics (480(20) nm excitation, 540(25) nm emission), then incubated (room temperature, protected from light) for 15 minutes (~15% conversion). The change in fluorescence intensity over the 15-minute reaction period was normalized against no-inhibitor and no-enzyme controls and the resulting percent inhibition data were fitted to a 4-parameter Hill equation. Aprotinin was used as intraplate control.
In general terms: In qHTS, concentration-response curves come from the screen itself.
With `Cc1ccc2c(c1)[C@]13CCCC[C@@H]1[C@H](C2)N(C)CC3`, the compound was classed as inactive.
Take `CN1CC[C@@]23CCCCC2C1Cc1ccc(O)cc13` (stereo not given in full): the result was inactive.
As for `C=CCN1CCC2(C)c3cc(O)ccc3CC1C2C` (stereo not given), the compound was classed as inactive.
With `CC1O[C@@H](O[C@@H]2C(O)C[C@H](O[C@@H]3C(O)C[C@@H](OC4CC[C@@]5(C)C6CC[C@]7(C)C(C8=CC(=O)OC8)CC[C@@]7(O)C6CC[C@@H]5C4)OC3C)OC2C)CC(O)[C@H]1O` (stereo not given in full) the entry was “inactive”; with `C[C@H]1O[C@@H](O[C@H]2[C@@H](O)C[C@H](O[C@H]3[C@@H](O)C[C@H](O[C@H]4CC[C@@]5(C)[C@H](CC[C@@H]6[C@@H]5CC[C@]5(C)[C@@H](C7=CC(=O)OC7)CC[C@]65O)C4)O[C@@H]3C)O[C@@H]2C)C[C@H](O)[C@@H]1O`, “inactive”.
With `C[C@@H]1O[C@@H](O[C@H]2C[C@@H](O)[C@]3(CO)C4C(CC[C@]3(O)C2)[C@@]2(O)CC[C@H](C3=CC(=O)OC3)[C@@]2(C)C[C@H]4O)[C@H](O)[C@H](O)[C@H]1O` (stereo not given in full) the entry was “inactive”; with `CO[C@H]1[C@@H](O)CC(OC2[C@@H](O)CC(OC3[C@@H](O)C[C@H](OC4CC[C@@]5(C)C(CCC6C5CC(O)[C@]5(C)[C@H](C7=CC(=O)OC7)CCC65O)C4)O[C@@H]3C)O[C@@H]2C)O[C@@H]1C` (stereo not given in full), “inactive”; with `C[C@@H]1[C@@H]2Cc3ccc(O)cc3[C@@]1(C)CCN2CC1CC1`, “inactive”.
For the compound `CN1CC[C@@]23CCCC[C@@H]2[C@@H]1Cc1ccc(O)cc13`, the compound was classed as inactive.
With `CC(C)OC(=O)Nc1ccccc1` the entry was “inactive”; with `COC1C(O)C(C)O[C@@H](OC2CC[C@@]3(C)C4CC[C@]5(C)C(C6=CC(=O)OC6)CC[C@@]5(O)C4CC[C@@H]3C2)C1O` (stereo not given in full), “inactive”; with `C[C@@H]1O[C@@H](O[C@H]2C[C@@H](O)[C@]3(CO)[C@H]4[C@H](O)C[C@]5(C)[C@@H](C6=CC(=O)OC6)CC[C@]5(O)[C@@H]4CC[C@]3(O)C2)[C@H](O)[C@H](O)[C@H]1O`, “inactive”.
With `C[C@@H]1[C@@H]2Cc3ccc(O)cc3[C@@]1(C)CCN2CCc1ccccc1` the entry was “inactive”; with `CC[C@H](C)[C@H]1O[C@]2(C=C[C@@H]1C)C[C@@H]1C[C@@H](C/C=C(\C)[C@@H](O[C@H]3C[C@H](OC)[C@@H](O[C@H]4C[C@H](OC)[C@@H](O)[C@H](C)O4)[C@H](C)O3)[C@@H](C)/C=C/C=C3\CO[C@@H]4[C@H](O)C(C)=C[C@@H](C(=O)O1)[C@]34O)O2`, “inactive”; with `C[C@H]1O[C@@H](O[C@H]2[C@@H](O)C[C@@H](O[C@H]3[C@@H](O)C[C@H](O[C@H]4CC[C@@]5(C)[C@H](CC[C@@H]6[C@@H]5CC[C@]5(C)[C@@H](C7=CC(=O)OC7)CC[C@]65O)C4)O[C@@H]3C)O[C@@H]2C)C[C@H](O)[C@@H]1O`, “inactive”.
On to `C[C@H]1O[C@@H](O[C@H]2[C@@H](O)C[C@H](O[C@H]3[C@@H](O)C[C@H](O[C@H]4CC[C@]5(C)C6CC[C@]7(C)[C@@H](C8=CC(=O)OC8)CC[C@]7(O)C6CC[C@@H]5C4)O[C@@H]3C)O[C@@H]2C)C[C@H](O)[C@@H]1O` (stereo not given in full), for which the compound was called inactive.
Under `CC(C)=CCN1CC[C@@]2(C)c3cc(O)ccc3C[C@@H]1[C@@H]2C` stands “inactive”.
With `C=CCN1CCC2(C)c3cc(O)ccc3C[C@H]1[C@H]2C` the entry was “inactive”; with `C=CCN1CC[C@]23CCCCC2[C@H]1Cc1ccc(O)cc13` (stereo not given in full), “inactive”; with `CC1OC(O[C@H]2C[C@@H](O)[C@]3(CO)[C@H]4[C@H](O)C[C@]5(C)[C@@H](C6=CC(=O)OC6)CC[C@]5(O)[C@@H]4CC[C@]3(O)C2)C(O)C(O)C1O` (stereo not given in full), “inactive”.
